According to PubChem BioAssay (Tox21):
Inconclusive results are not listed. Where a call stands in place of a potency, no number is given. The source made the active and inactive calls. The call rests on the fitted dose curve; in most records, active means well fitted cell-killing curve with a large enough effect in the repeat runs; inconclusive means weak or mixed curves, or effect the other way; inactive means no such curve, though single readings can be large or run the other way.

assay: qHTS assay for identifying genotoxic compounds that show differential cytotoxicity against isogenic chicken DT40 cell lines with known DNA damage response pathways - Rev3 mutant cell line (AID 743014); details: chicken DT40 Rev3-/- viability, CellTiter-Glo, 40 h; series mostly up to 68.4 µM; further: nearly all actives have a fitted effect of over 55% in size
Source text: National Center for Advancing Translational Sciences [NCATS]
NIH Chemical Genomics Center [NCGC]
U.S. Environmental Protection Agency [EPA]
National Institutes of Environmental Health Sciences [NIEHS]
National Toxicology Program [NTP]
U.S. Food and Drug Administration [FDA]
DNA repair pathways play a critical role in cellular homeostasis by repairing DNA damage induced by endogenous processes and xenobiotics. Isogenic chicken DT40 cell lines deficient in different DNA repair pathways can be used to identify genotoxic compounds and aid in characterizing the nature of the DNA damage induced. Two DNA repair-deficient cell lines with disrupted genes, Rad54/Ku70 or Rev3, were used to screen the Tox21 10K compound library. Possible genotoxicity was based on the presence of a significant increase in cytotoxicity in one or more of the DNA repair-deficient cell lines compared to that observed in the parental DNA repair-proficient cell line. CellTiter Glo viability assay (Promega, Madison, WI) was used to measure cell viability in these cells after compound treatment. This assay includes the data from the Rev3 mutant cell line.
Tox21 Assay Protocol Summary:
300 DT40 mutant cells in 5 uL/well were dispensed into white, solid-bottom 1536-well plates using a Multidrop Combi (ThermoFisher Scientific, Waltham, MA) dispenser. After the assay plates were incubated at 37 C/5% CO2 for approximately 0.5 hour, 23 nL of compounds dissolved in DMSO, positive controls or DMSO only was transferred into the assay plate by a pintool work station (Kalypsys, San Diego, CA). The assay plates were incubated at 37 C/5% CO2 for 40 hours. After 5 uL per well of CellTiter-Glo reagent was added into each well of the assay plates, the plates were incubated for 30 min at room temperature and the luminescence intensity of the plates was measured using a ViewLux (PerkinElmer, Shelton, CT) plate reader.
Potency means the concentration at half of the fitted maximal effect.

Q: Which Potency does the source give for `CC(=O)c1c(C)cc(C(C)(C)C)cc1C` here?
A: Its Potency is “inactive”.

Q: Which Potency does the source give for `O=S(=O)(O)c1ccc(Cl)cc1` here?
A: Its Potency is “inactive”.

Q: With `CC(=O)c1ccc2ccc3ccccc3c2c1` as the compound, how does the Potency read?
A: Its Potency is 60.8 µM (active).

Q: For `O=C(O)Cc1ccccc1Oc1ccc(Cl)cc1Cl`, which Potency is on record?
A: The Potency was “inactive”.

Q: With `CCC(C)c1nccnc1OC` (stereo not given) as the compound, how does the Potency read?
A: Its Potency is “inactive”.

Q: With `Cc1ccc(N)nc1` as the compound, how does the Potency read?
A: Its Potency is “inactive”.

Q: With `COc1ccc(Cl)cc1C` as the compound, how does the Potency read?
A: The Potency was “inactive”.

Q: With `C=CC(=O)OCCOCCOCC` as the compound, how does the Potency read?
A: The Potency was “inactive”.

Q: For `CC(C)(C)c1ccc(N)cc1`, which Potency is on record?
A: The Potency was “inactive”.

Q: For `CC(=O)Nc1ccc(OCCOCCOc2ccc(NC(C)=O)cc2)cc1`, which Potency is on record?
A: The Potency was “inactive”.

Q: For `CCCCNCC`, which Potency is on record?
A: The Potency was “inactive”.

Q: For `Cc1ccccc1C#N`, which Potency is on record?
A: The Potency was “inactive”.

Q: With `O=Cc1ccc(C(=O)O)cc1` as the compound, how does the Potency read?
A: The Potency was “inactive”.

Q: For `CCC(C)(C)C`, which Potency is on record?
A: Its Potency is “inactive”.

Q: For `CCCCCCC(O)CO` (stereo not given), which Potency is on record?
A: Its Potency is “inactive”.

Q: For `C[C@@H](CN1CC(=O)NC(=O)C1)N1CC(=O)NC(=O)C1`, which Potency is on record?
A: The Potency was “inactive”.

Q: For `N=C(N)N1CCc2ccccc2C1`, which Potency is on record?
A: Its Potency is “inactive”.

Q: With `CC(C)(C)C(=O)NCCCC(=O)O` as the compound, how does the Potency read?
A: Its Potency is “inactive”.

Q: For `CC(C)(O)CCCC1=CCC(C=O)CC1` (stereo not given), which Potency is on record?
A: The Potency was 65.2 µM (active).

Q: With `Cc1ccc(Br)cc1` as the compound, how does the Potency read?
A: The Potency was “inactive”.

Q: Which Potency does the source give for `Clc1cc(Cl)c(Cl)c(Cl)c1Cl` here?
A: The Potency was “inactive”.

Q: For `CC(CC(=O)Cl)CC(C)(C)C` (stereo not given), which Potency is on record?
A: The Potency was “inactive”.

Q: With `CCN1CCN(C(=O)N[C@@H](C(=O)N[C@@H]2C(=O)N3C(C(=O)O)=C(CSc4nnnn4C)CS[C@H]23)c2ccc(O)cc2)C(=O)C1=O` as the compound, how does the Potency read?
A: Its Potency is “inactive”.

Q: With `CC(C)(C)NCC(O)COc1cccc2c1CCC(=O)N2` (stereo not given) as the compound, how does the Potency read?
A: Its Potency is “inactive”.

Q: For `CCO[Si](CC(C)C)(OCC)OCC`, which Potency is on record?
A: The Potency was 24.3 µM (active).

Q: With `O=C(c1ccccc1)c1cccc(O)c1` as the compound, how does the Potency read?
A: The Potency was “inactive”.

Q: Which Potency does the source give for `CC/C=C\CCOC(=O)c1ccccc1` here?
A: The Potency was “inactive”.

Q: Which Potency does the source give for `C=CCOC(=O)CCCCCCCC` here?
A: The Potency was “inactive”.

Q: For `N#CC1(N)CCCCC1`, which Potency is on record?
A: Its Potency is “inactive”.

Q: For `NS(=O)(=O)c1cc2c(cc1C(F)(F)F)NCNS2(=O)=O`, which Potency is on record?
A: The Potency was “inactive”.

Q: Which Potency does the source give for `Cc1ccc(S(=O)(=O)NC(=O)NN2CC3CCCC3C2)cc1` (stereo not given) here?
A: Its Potency is “inactive”.

Q: With `CC(C)(O)c1ccc(C(C)(C)O)cc1` as the compound, how does the Potency read?
A: The Potency was “inactive”.

Q: For `NC(=O)CC[C@@H](N)C(=O)O`, which Potency is on record?
A: Its Potency is “inactive”.

Q: Which Potency does the source give for `CN(C)CCc1c[nH]c2ccc(CS(=O)(=O)N3CCCC3)cc12` here?
A: Its Potency is “inactive”.

Q: Which Potency does the source give for `Cc1ccc2ccccc2n1` here?
A: Its Potency is “inactive”.

Q: With `CC(=O)Oc1ccc(C(C)=O)cc1` as the compound, how does the Potency read?
A: The Potency was “inactive”.

Q: For `CCCCc1ccc(Cl)cc1`, which Potency is on record?
A: Its Potency is “inactive”.

Q: For `COc1cc(OC)cc(OC)c1`, which Potency is on record?
A: Its Potency is “inactive”.

Q: With `Cc1ccc(O)c(C(=O)c2ccccc2)c1` as the compound, how does the Potency read?
A: Its Potency is “inactive”.

Q: With `C/C(Cl)=C/CCl` as the compound, how does the Potency read?
A: The Potency was “inactive”.
